101 molecules from PubChem BioAssay AID602410 (Johns Hopkins Ion Channel Center, 2012) can be followed below.

Each structure is given as a SMILES string. About 2,800 (0.82%) of roughly 340,000 compounds were called active.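 Rule for the calls: active = B-score under library mean minus 4 SD, starting fluorescence ratio at most library mean plus 5 SD; inactive = the rest.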 What follows is part of a selection rich in actives, with near analogues and random picks from the rest.

This assay deals with Potassium channel subfamily K member 3 (Homo sapiens) (UniProt O14649). The assay can be described thus: blockers of TASK1 two-pore potassium channel – CHO cells, FluxOR thallium flux, B-score, primary screen (AID 602410).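 For B-score: more negative B-score means stronger inhibition of thallium flux through KCNK3.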 As to conditions: CHO-KCNK3 thallium flux, FluxOR fluorescence, at 10 µM; hits give low values.
Sequence of Potassium channel subfamily K member 3 (Homo sapiens) (O14649 whole entry, looked up): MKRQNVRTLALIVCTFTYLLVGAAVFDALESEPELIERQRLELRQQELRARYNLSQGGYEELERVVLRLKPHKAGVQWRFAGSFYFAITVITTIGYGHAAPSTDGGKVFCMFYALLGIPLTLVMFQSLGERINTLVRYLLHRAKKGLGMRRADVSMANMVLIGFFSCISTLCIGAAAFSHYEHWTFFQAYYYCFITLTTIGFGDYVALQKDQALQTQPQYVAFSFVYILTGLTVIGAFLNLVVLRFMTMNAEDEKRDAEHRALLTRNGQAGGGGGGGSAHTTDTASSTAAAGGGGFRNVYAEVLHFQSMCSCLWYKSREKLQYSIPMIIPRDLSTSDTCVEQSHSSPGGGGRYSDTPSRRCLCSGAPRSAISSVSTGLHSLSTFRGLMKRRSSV
Turning to `O=S(=O)(c1cccs1)N1CCN(CCOc2ccccc2)CC1`, the B-score result is “inactive”.
As for `C=CCSc1nnc(N2C(=O)C(O)=C(C(=O)c3ccco3)C2c2ccc(F)cc2)s1` (stereo unspecified), the B-score was -10.6 (active).
In the case of `COc1ccccc1NC(=O)CN(c1ccccc1OC)S(=O)(=O)c1ccccc1` it was “inactive”.
On to `CCC1CCCCN1C(=S)Nc1ccc(C(C)=O)cc1` (stereo unspecified), for which the B-score entry was “inactive”.
As for `COc1ccc(Cl)cc1NC(=O)CN(C)C(=O)c1cc(-c2cccs2)nn1-c1ccccc1`, the B-score result was “inactive”.
Regarding `COc1cc(C(=S)NCc2ccccc2)cc(Br)c1O`, the B-score result was “inactive”.
For the molecule `CN(C(=O)Cn1nnc(-c2ccc(F)cc2)n1)C1CCS(=O)(=O)C1` (stereo unspecified), the B-score entry is “inactive”.
Take `CC1(C)Cc2c(sc(NC(=O)C(=O)N3CCOCC3)c2C#N)CO1`: the B-score result was “inactive”.
Turning to `Cc1ccc(SCC(=O)Nc2nncs2)cc1`, the B-score entry is “inactive”.
On to `O=S(=O)(NC1CCCCC1N1CCN(c2ccccc2F)CC1)c1ccccc1` (stereo unspecified), for which the B-score is -9.12 (active).
`O=S(=O)(Nc1ccc(O)c2ccccc12)c1ccc(OC(F)(F)F)cc1`: the B-score result is “inactive”.
In the case of `COC(=O)c1ccc(CNC(=O)C2CCC(=O)N(Cc3ccccn3)C2)cc1` (stereo unspecified), the B-score entry is “inactive”.
Regarding `c1ccc(-c2cc(N3CCCCC3)c3ccccc3n2)cc1`, the B-score entry was “inactive”.
In the case of `COc1ccc(S(=O)(=O)c2c[nH]c(=S)[nH]c2=O)cc1Cl`, the B-score entry was “inactive”.
Regarding `O=C(Nn1c(SCc2ccc([N+](=O)[O-])cc2)nc2ccccc2c1=O)c1ccc(F)cc1`, the B-score is -9.24 (active).
Consider `CCOC(=O)N1CCN(Cc2nc(Cc3cccc(C(F)(F)F)c3)no2)CC1`, for which the B-score result was “inactive”.
For the molecule `FC(F)(F)c1cccc(N/N=C/c2ccccc2)c1`, the B-score result is “inactive”.
For the molecule `O=C(Nc1ccc2c(c1)OCCO2)c1ccc(Cl)c(S(=O)(=O)N2CCCCC2)c1`, the B-score result was “inactive”.
With `Cc1cc(C)cc(NC(=S)NCCc2c[nH]c3ccccc23)c1`, the B-score result was “inactive”.
Turning to `O=C(NCc1ccccc1)C1=C[C@@H](c2ccc(C(F)(F)F)cc2)C[C@@H](OCc2ccc(CO)cc2)O1`, the B-score result was “inactive”.
In the case of `CCCC(=O)Nc1ccccc1N1CCN(C(=O)c2ccccc2)CC1`, the B-score entry is “inactive”.
With `CCOC(=O)N1CCC(N(CCOC)C(=O)Nc2ccc(C)c(C)c2)CC1`, the B-score entry is “inactive”.
As to `c1ccc2c(NC3C4CC5CC(C4)CC3C5)nc(N3CCOCC3)nc2c1` (stereo unspecified), the B-score was -9.5 (active).
As for `CC(C)N(Cc1ccccc1)C(=O)COC(=O)c1cnccn1`, the entry is “inactive”; as for `CC(C)N1C(=O)N(c2ccccc2)C(C)(O)CC1(C)C` (stereo unspecified), “inactive”.
Regarding `CC(C)(C)Nc1nc(-c2ccccn2)nc2ccccc12`, the B-score result is “inactive”.
In the case of `COCCCNC(=O)CCc1nc2cccnc2n1Cc1ccc(OC)cc1`, the B-score result was “inactive”.
In the case of `CC(NCc1cccs1)C(=O)Nc1cc(Cl)cc(Cl)c1` (stereo unspecified), the B-score was -9.85 (active).
With `COc1ccc(N2CCN(C(=O)CNC(=O)c3ccc(Br)o3)CC2)cc1`, the B-score result was “inactive”.
`CC[C@]1(C(=O)OC)[C@H]2C(=O)N(Cc3ccccc3)C(=O)[C@H]2[C@H]2CN=C(SCc3ccc(C#N)cc3)N21`: the B-score result was “inactive”.
Regarding `C=C(C)c1cccc(C(C)(C)NC(=O)N2CCN(c3ncccn3)CC2)c1`, the B-score entry is “inactive”.
Take `CCCn1nnc(NC(=O)COc2ccc(CC)cc2)n1`: the B-score entry is “inactive”.
In the case of `Cc1cccc(NC(=O)CN2CCCN(S(=O)(=O)c3ccc(Br)s3)CC2)c1` it was -11.4 (active).
In the case of `CC(=O)Nc1ccc(S(=O)(=O)N(CCc2ccccc2)CC(=O)N/N=C/c2ccc(C(=O)O)cc2)cc1`, the B-score entry was “inactive”.
Turning to `O=C(O)c1ccccc1C(=O)NC1=NN(c2ccccc2)CC1`, the B-score result is “inactive”.
Take `CCC(C)(C)n1nnnc1C(c1cccs1)N1CCN(c2nc3ccccc3s2)CC1` (stereo unspecified): the B-score is -9.57 (active).
`COc1ccccc1N1CCN(c2ncnc3sc(C)c(-c4ccccc4)c23)CC1`: the B-score was -14.3 (active).
In the case of `CCOC(=O)c1c(N)sc2c1CCCC2=O`, the B-score result is “inactive”.
As for `O=C1Nc2ccc(Br)cc2/C1=N/N=C/C1=C(N2CCOCC2)C(=C\c2ccccc2)/CC1`, the B-score result is “inactive”.
On to `c1ccc(C2c3[nH]c4ccccc4c3CCN2Cc2cccn2-c2cccnc2)nc1` (stereo unspecified), for which the B-score entry was “inactive”.
As to `Cc1ccc(O)c(CCc2ccccc2)n1`, the B-score result is “inactive”.
As to `Cc1ccc(OCC(=O)c2cc(C)n(Cc3ccco3)c2C)c([N+](=O)[O-])n1`, the B-score result is “inactive”.
With `Cc1nc(N)sc1N=Nc1c(C)n(C)n(-c2ccccc2)c1=O`, the B-score entry is “inactive”.
In the case of `COc1ccc(S(=O)(=O)NCCCCOc2ccc(Cl)cc2)cc1`, the B-score was -9.65 (active).
On to `COC(=O)c1cc2c(ccn2C)n1C`, for which the B-score entry was “inactive”.
`COc1ccc(S(=O)(=O)NCCOc2ccccc2)cc1F`: the B-score entry is “inactive”.
Regarding `O=C1NC(c2ccncc2)Nc2sc3c(c21)CCCC3` (stereo unspecified), the B-score result is “inactive”.
Turning to `Cc1cccc(N(Cc2ccccc2)C(=O)c2ccccc2F)c1`, the B-score is -9.35 (active).
Consider `CN(c1ccccc1)S(=O)(=O)c1cccc(NC(=O)Cc2ccc(Cl)cc2)c1`, for which the B-score was -10.7 (active).
With `Cc1cc(Nc2cccc(F)c2)n2ncnc2n1`, the B-score result was “inactive”.
Regarding `Cc1ccccc1CC1(CO)CCCN(C(=O)c2cc(-c3ccccc3)no2)C1` (stereo unspecified), the B-score result was “inactive”.
On to `CCC(C)C(=O)Nc1ccccc1N1CCN(c2ccc(F)cc2)CC1` (stereo unspecified), for which the B-score entry was “inactive”.
Regarding `CCOC(=O)C1CCCN(C(=O)c2sc3nc(C)nc(N4CCOCC4)c3c2C)C1` (stereo unspecified), the B-score entry was “inactive”.
Take `CC(=O)Nc1ccc(NC(=O)CN2CCCC(C)C2)c(Cl)c1` (stereo unspecified): the B-score result is “inactive”.
As to `CSc1nsc(NC(=O)Nc2ccccc2)n1`, the B-score entry is “inactive”.
Regarding `Cc1nc(N2CCC(C)CC2)c2c(C)c(C(=O)Nc3cc(F)ccc3C)sc2n1`, the B-score entry was “inactive”.
On to `C=CCc1cc(S(=O)(=O)c2ccc(O)c(CC=C)c2)ccc1O`, for which the B-score was -11 (active).
As for `COc1ccccc1N1CCN(c2ccc([N+](=O)[O-])nc2)CC1`, the B-score entry was “inactive”.
For the molecule `O=C(Cn1cc(C(=O)c2cccs2)c2ccccc21)NCc1cccs1`, the B-score is -13.4 (active).
With `O=C(NC(=S)Nc1ccccc1N1CCCCC1)c1ccc(F)cc1`, the B-score entry is “inactive”.
For the molecule `O=C(NC(=S)N1CCN(Cc2ccccc2)CC1)c1ccccc1`, the B-score result was “inactive”.
Turning to `O=C(N/N=C/c1cccc(O)c1)c1cc2c(ccc3ccccc32)o1`, the B-score result was “inactive”.
Consider `Cc1cccc(C(=O)NC(=S)N2CCN(c3ccc([N+](=O)[O-])cc3)CC2)c1`, for which the B-score result is “inactive”.
As for `COc1ccc(CC(=O)Nc2nc(-c3ccc(F)c(F)c3)cs2)cc1OC`, the figure is -12.4 (active); as for `O=C(O)C(CCc1ccccn1)c1ccccc1` (stereo unspecified), “inactive”; as for `c1n[nH]c(NCc2ccc3c(c2)OCO3)n1`, “inactive”.
Consider `C[n+]1ccccc1C1CCCC/C1=N\Nc1ccc([N+](=O)[O-])cc1[N+](=O)[O-]` (stereo unspecified), for which the B-score entry was “inactive”.
Turning to `O=C(COC(=O)Cc1ccccc1F)NCCc1ccccc1`, the B-score entry is “inactive”.
Take `O=C1c2ccccc2C(O)N1Cc1ccccc1Cl` (stereo unspecified): the B-score result is “inactive”.
Turning to `COC(=O)c1ccc(CN2C(=O)NC(c3ccccc3)(c3ccccc3)C2=O)o1`, the B-score entry is “inactive”.
For the molecule `S=c1[nH]nc(-c2ccco2)n1/N=C/c1ccc(Br)s1`, the B-score result is “inactive”.
Turning to `CN(CC(=O)NCCc1ccc(S(N)(=O)=O)cc1)CC(=O)Nc1ccc(F)c(F)c1F`, the B-score entry is “inactive”.
With `COc1cccc(COc2ccc(N(C)S(=O)(=O)c3ccccc3)cc2)c1`, the B-score was -13.2 (active).
In the case of `Cc1cccc(C(=O)N2CCN(S(=O)(=O)N3CCCCC3)CC2)c1` it was “inactive”; in that of `Cc1ccc(C)c(S(=O)(=O)Nc2cccc(-n3cnnn3)c2)c1`, “inactive”.
As to `COc1cc(C(=S)N2CCOCC2)cc(OC)c1OC(=O)c1cc([N+](=O)[O-])cc([N+](=O)[O-])c1`, the B-score result was “inactive”.
In the case of `S=C(Nc1cccc(Br)c1)N1CCn2cccc2C1c1cccnc1` (stereo unspecified) it was -9.52 (active); in that of `CONc1nc2nonc2nc1NOC`, “inactive”.
`COCC(=O)Nc1cc(C(=O)OC)cc(C(=O)OC)c1`: the B-score entry was “inactive”.
With `O=C(c1cc(-c2ccc(O)cc2)on1)N1CCOCC1`, the B-score result is “inactive”.
In the case of `CN1CCc2ccccc2C1Cc1ccccc1NC(=O)c1sc2ccccc2c1Cl` (stereo unspecified) it was -9.31 (active).
`O=C(N/N=C/c1sc(N2CCCCC2)nc1-c1cccs1)c1cccnc1`: the B-score was -10.7 (active).
As for `CCc1ccc(N2CC(C(=O)N3CCCCCC3)CC2=O)cc1` (stereo unspecified), the B-score result was “inactive”.
For the molecule `CCN(CC(=O)NCc1ccc(Cl)cc1)C(=O)CSc1ccccc1`, the B-score entry is “inactive”.
Turning to `COC(=O)C(C)Sc1ccc2nnc(-c3cccc(F)c3)n2n1` (stereo unspecified), the B-score result is “inactive”.
Consider `COc1ccc(CNC(=O)CNC(=O)c2sc3ccccc3c2Cl)cc1OC`, for which the B-score result was “inactive”.
Consider `CC(C)CCNC(=O)C(C)N(C(=O)Cn1nnc(-c2ccc(F)cc2)n1)C1CCCC1` (stereo unspecified), for which the B-score is -9.19 (active).
As for `Cc1ccc(SCC(=O)Nc2ccc3c(c2)OCCO3)cc1`, the B-score result was “inactive”.
Consider `Cc1ccc(F)c(NC(=O)CCc2ccccc2)c1`, for which the B-score result was “inactive”.
In the case of `Cc1ccc(NC(=O)COc2ccc(/C=N\NC(=O)c3cccnc3)cc2)cc1C`, the B-score result was “inactive”.
As for `N/C(=N\OC(=O)Cc1ccc([N+](=O)[O-])cc1)c1ccccn1`, the B-score entry was “inactive”.
For `CC12CN3CC(C)(CN(C1)C3c1ccc(Cl)cc1Cl)C2=O` (stereo unspecified), the B-score result was “inactive”.
With `CCOC(=O)c1cccc(NC(=O)CN(c2ccc(C)cc2)S(=O)(=O)c2c(C)noc2C)c1`, the B-score was -8.84 (active).
On to `COc1ccccc1OCC(=O)Nc1ccccc1C(=O)NC1CC1`, for which the B-score entry is “inactive”.
For the molecule `CCOc1ccc(CCNC(=O)COC(=O)c2ccc(F)c(S(=O)(=O)N3CCOCC3)c2)cc1OCC`, the B-score result is “inactive”.
On to `COc1cc(C(=O)NCC(=O)NCCSc2ccc(Br)cc2)cc(OC)c1OC`, for which the B-score entry is “inactive”.
As for `COc1cc(C(c2c(NC(=O)c3ccco3)sc(C)c2C)N2CCOCC2)cc(OC)c1OC` (stereo unspecified), the entry is “inactive”; as for `COc1ccc(C)cc1NC(=O)CNCc1cccs1`, “inactive”; as for `COc1ccc(-c2nc(CCNC(=O)c3ccc(Br)o3)cs2)cc1`, -10.2 (active).
In the case of `CNS(=O)(=O)c1cccc(C(=O)NCC2CCCCC2)c1`, the B-score result was “inactive”.
On to `CCn1nnnc1SCC(=O)c1ccc(C)cc1C`, for which the B-score result is “inactive”.
